The text below walks through data of PubChem BioAssay AID1851 (National Center for Advancing Translational Sciences (NCATS), 2009).

About 5,100 (32%) of roughly 16,000 compounds were called active. Inconclusive results (about 25%) are left out. The list shows a part of the results. A number with no mark means an inactive call. The call rests on the fitted dose curve; in most records, active means well fitted curve in the direction sought with a large enough effect; inconclusive means small, poorly fitted or top-dose-only effect, or effect the other way; inactive means no such curve, though single readings can be large or run the other way.
On the % scale 0 is the no-effect control and ±100 the full control effect.

Cytochrome P450 3A4 (Homo sapiens), sequence (P08684 whole entry, looked up): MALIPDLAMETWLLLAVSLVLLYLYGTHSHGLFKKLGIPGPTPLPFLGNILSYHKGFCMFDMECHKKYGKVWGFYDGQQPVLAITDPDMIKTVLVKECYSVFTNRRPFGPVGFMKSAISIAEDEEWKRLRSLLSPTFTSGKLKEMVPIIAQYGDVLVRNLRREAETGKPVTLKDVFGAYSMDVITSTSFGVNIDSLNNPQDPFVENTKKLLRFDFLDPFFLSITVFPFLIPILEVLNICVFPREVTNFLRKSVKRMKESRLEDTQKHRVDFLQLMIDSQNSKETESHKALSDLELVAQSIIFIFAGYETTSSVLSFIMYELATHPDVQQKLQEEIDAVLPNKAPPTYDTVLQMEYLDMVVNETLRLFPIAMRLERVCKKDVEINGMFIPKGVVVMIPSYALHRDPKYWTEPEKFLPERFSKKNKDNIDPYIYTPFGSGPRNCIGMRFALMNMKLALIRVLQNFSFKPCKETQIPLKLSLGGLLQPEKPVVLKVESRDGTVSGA

This assay addresses Cytochrome P450 3A4 (Homo sapiens) (UniProt P08684). As to the kind of experiment: Cytochrome panel assay with activity outcomes. As to conditions: recombinant CYP, pro-luciferin dealkylation, luminescence, p450-cyp3a4; series mostly up to 57.1 µM; activity, negative = inhibition: at the top concentration.
As to `O=C(Nc1ccc(Oc2ccccc2)cc1)C1CCN(c2c3c(nc4ncnn24)CCC3)CC1`, the “activity, negative = inhibition” value is -19%.
In general, AC50 refers to the midpoint of the concentration-response curve, whichever way the signal moves. As for `Cc1ccc(NC(=O)c2cc(NC(=O)CCCC(=O)O)ccc2Cl)cc1Cl`, the “activity, negative = inhibition” value is -16.3%.
Turning to `CN(C)CCN1C(=O)C(O)=C(C(=O)c2cc3ccccc3o2)C1c1ccccn1` (stereo not drawn), the “activity, negative = inhibition” value was -4.62%.
`O=C(Nc1ccc(Cl)cc1Cl)c1cccc(N2C(=O)C=CC2=O)c1`: the AC50 is 1.26 µM (active).
`COc1ccc(Nc2ncnc3sc(-c4ccccc4)cc23)cc1`: the AC50 is 11.2 µM (active).
Same read-out and setting: to `COc1ccc(CNc2ncnc3ccc(-c4ccccc4CN(C)C)cc23)c(OC)c1` belongs 7.94 µM (active).
Take `N#Cc1nc(COc2ccccc2Cl)oc1NCc1ccco1`: the half-maximal activity concentration (AC50) is 5.01 µM (active).
On to `COC(=O)C/C=C\[C@@H](C)[C@@H](/C=N\O[C@@H](C)c1cc(-c2c(C)cc(C)cc2C)no1)NS(=O)(=O)c1ccc(C)cc1`, for which the half-maximal activity concentration (AC50) is 3.16 µM (active).
In the case of `CCNc1ncc2nc(-c3cn(C)c4ccccc34)c(=O)n(Cc3ccc(F)cc3)c2n1`, the AC50 is 15.8 µM (active).
The same measure, in the same setting: the same measure for `C=CCNCCCCOc1c(Cl)cc(C)cc1Br`: 14.1 µM (active).
Consider `CN(C)c1ncc2nc(-c3cccc(C#N)c3)c(=O)n(C[C@H]3CCCO3)c2n1`, for which the “activity, negative = inhibition” value was -10.8%.
As for `CCCCC(=O)NC(Nc1cc(C)ccn1)(C(=O)OCC)C(F)(F)F` (stereo not drawn), the AC50 is 7.08 µM (active).
On to `O=C(CSCc1cccc(Cl)c1)N/N=C/c1ccc(OCC(=O)N2CCCCC2)cc1`, for which the concentration at half-maximal activity (AC50) was 14.1 µM (active).
`O=C(c1cnc(N2CCN(c3ncccn3)CC2)c2ccccc12)N1CCN(c2ccccn2)CC1`: the activity, negative = inhibition was -7.43% [at 11.4 µM].
The same measure, in the same setting: to `CCn1cc(C(=O)NCC(=O)OC)c2cc(OC)c(OC)cc2c1=O` belongs -18.8%.
`c1ccc2[nH]c(NC3=NCCC3)nc2c1`: the “activity, negative = inhibition” value was 8.35%.
With `COc1ccc(C(C(=O)NC2CCCC2)N(C(=O)c2snc(-c3ccc(F)cc3)c2N)c2ccccc2)cc1` (stereo not drawn), the activity, negative = inhibition is -12% [at 2.29 µM].
The same measure, in the same setting: the same measure for `CCOc1ccc(/C(O)=C2\C(=O)C(=O)N(CCOCCO)C2c2ccccc2OC)cc1` (stereo not drawn): -10.2%; for `O=C(N/N=C/c1ccc(O)cc1)c1ccc(COc2cc(Cl)ccc2Cl)o1`: -27.3% [at 2.29 µM].
`NC(N)=NC(N)=Nc1ccccc1` (tested in a mixture with another compound): the activity, negative = inhibition is -12.3% [at 11.4 µM].
For the compound `C[C@@H](c1ccccc1)N1C(=O)[C@H]2[C@H]3[C@H](O)[C@H](O)C/C(=N/OC[C@@H](O)COCc4ccco4)[C@H]3CC[C@@H]2C1=O`, the AC50 was 3.98 µM (active).
For the compound `CCCSc1nnc(CSc2nc3nc(C)cc(C)n3n2)o1`, the “activity, negative = inhibition” value was 5.19% [at 11.4 µM].
Same read-out and setting: to `NC1(C(=O)O)C[C@H](C(=O)O)[C@H](C(=O)O)C1` (stereo partly drawn) belongs -6.99%; to `Cc1cc(=O)oc(C)c1C(=O)NCCCN1CCN(c2ccc(F)cc2)CC1`, -12.9%.
As for `Cc1ccc(C2C3=C(CCCC3=O)Nc3nc(SCC(=O)NCc4ccco4)[nH]c(=O)c32)cc1` (stereo not drawn), the AC50 was 7.94 µM (active).
Turning to `c1ccc(-c2ccc(N3CCCC4(CCNCC4)C3)cc2)cc1`, the AC50 was 12.6 µM (active).
The same measure, in the same setting: the same measure for `Cc1onc(-c2ccccc2)c1C(=O)NCCc1c[nH]c2ccccc12`: 8.91 µM (active); for `CN1CCN(c2ncc3nc(-c4cccs4)c(=O)n(Cc4cccs4)c3n2)CC1`: 10 µM (active); for `Cc1cc(C)n(-c2nnc(C)n2/N=C/c2ccccc2OCc2ccccc2Cl)n1`: 2.24 µM (active).
The same measure, in the same setting: to `COc1ccc2[nH]cc(CCNc3ncnc4ccc(-c5cccc(C#N)c5)cc34)c2c1` belongs 2.51 µM (active); to `CCn1c2ccccc2c2cc(NC(=O)C/C(C)=N/NC(=O)c3ccccc3N)ccc21`, 7.08 µM (active).
The same measure, in the same setting: the same measure for `Cc1cccc(N(CC(=O)NC2CCCC2)C(=O)c2cc3cc4cccc(C)c4nc3s2)c1C`: 4.47 µM (active).
Regarding `O=C(Cc1ccccc1)N/N=C\c1ccc(Br)o1`, the “activity, negative = inhibition” value is -20.2%.
Same read-out and setting: to `Cc1ccc(Sc2ccc(NC(=O)c3ccc(S(C)(=O)=O)cc3Cl)cc2)cc1` belongs -22.9%; to `N=C(N)[C@H](N=Nc1ccccc1)C(N)=O`, -11.5% [at 11.4 µM].
For the compound `CCCCSc1ccc2nc(-c3ccc(C#N)cc3)cn2c1`, the “activity, negative = inhibition” value is 20.1% [at 2.29 µM].
`Nc1c2c(nc3ccccc13)CCCC2`: the “activity, negative = inhibition” value was -22.4%.
The same measure, in the same setting: the same measure for `CCCCc1ccc(NC(=S)NCc2cccs2)cc1`: -10% [at 2.29 µM]; for `COC(=O)N1CCC2(CCN(C(=O)Nc3ccccc3)CC2)CC1`: 18.1%; for `COC(=O)CC1C(=O)NCCN1C(=O)Nc1ccc(Cl)cc1` (stereo not drawn): -7.49%.
Take `O=c1c(-c2ccc(F)cc2)nc2cnc(N3CCNCC3)nc2n1Cc1cccs1`: the AC50 was 10 µM (active).
Take `Cc1noc(C)c1-c1nc(NCc2cccs2)c2ccccc2n1`: the AC50 was 6.31 µM (active).
The same measure, in the same setting: to `Cc1ccc(C(=O)c2cn[nH]c2-c2cc(Cl)ccc2O)cc1` belongs 3.98 µM (active); to `Cc1cccc(CNc2cc(-c3cccc(C#N)c3)ncn2)c1`, 7.94 µM (active); to `CCN(CC)c1ccc(C(=O)OCc2cc(=O)oc3cc(O)ccc23)cc1`, 6.31 µM (active).
For `CCOC(=O)CNc1c(-c2ccccc2)nc2ccc(Cl)cn12`, the “activity, negative = inhibition” value is 21.3%.
As for `N/C(=N\O)C1COc2ccccc2O1` (stereo not drawn), the “activity, negative = inhibition” value was -12.1%.
As for `CC1=NN(c2ccccc2)C(=O)/C1=C\N1CC(C)OC(C)C1` (stereo not drawn), the “activity, negative = inhibition” value is -26.3%.
